# PubChem BioAssay (EPA / NIEHS)
# The source made the active and inactive calls. Rule for the calls: active = hit-call score of the fitted dose curve at least 0.9, where 1 is the maximum; inactive = score below 0.9.
# Columns and labels:
# Conditions in all cases: mRNA level, 48 h; actives raise or lower the signal
# [1] = read-out: ABC Transporter (ABCC3), ABCC3 (gene 8714); experiment: LTEA_HepaRG_ABCC3: Life Technologies and Expression Analysis (LTEA) Assay for ABC Transporter (ABCC3) using HepaRG (AID 2283462)
# In short: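 Transcript level by TaqMan qRT-PCR, normalised to three housekeeping genes, fitted in both directions relative to vehicle. Chemicals tested in duplicate at eight half-log concentrations up to 100 uM for 48 h on HepaRG cells (0.5% DMSO).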
# [2] = read-out: ABC Transporter (ABCB11), ABCB11 (gene 8647); experiment: LTEA_HepaRG_ABCB11: Life Technologies and Expression Analysis (LTEA) Assay for ABC Transporter (ABCB11) using HepaRG (AID 2283463)
# In short: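 ABCB11 transcript levels are read by Fluidigm TaqMan qRT-PCR after 48 h chemical treatment of human HepaRG cells. Concentrations span 100 uM downward in half-log steps with 0.5% DMSO; gain or loss is fitted against DMSO controls.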
# [3] = read-out: ABC Transporter (ABCC2), ABCC2 (gene 1244); experiment: LTEA_HepaRG_ABCC2: Life Technologies and Expression Analysis (LTEA) Assay for ABC Transporter (ABCC2) using HepaRG (AID 2283464)
# In short: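 Endpoint is ABCC2 transcript level from qRT-PCR, normalized to three housekeeping genes and fitted bidirectionally relative to DMSO. Human HepaRG cells received test chemical for 48 h at up to 100 uM (8 points, half-log steps, 0.5% DMSO), duplicate wells.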
# [4] = read-out: Broad substrate specificity ATP-binding cassette transporter ABCG2 (Homo sapiens) (UniProt Q9UNQ0); experiment: LTEA_HepaRG_ABCG2: Life Technologies and Expression Analysis (LTEA) Assay for ABC Transporter (ABCG2) using HepaRG (AID 2283465)
# In short: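 Read-out is ABCG2 mRNA induction or loss quantified by qRT-PCR after 48 h chemical treatment of human HepaRG cells, normalized to three housekeeping genes. Concentrations reached 100 uM top in half-log steps; fitting was bidirectional against 0.5% DMSO.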
# [5] = read-out: Peroxisomal acyl-coenzyme A oxidase 1 (ACOX1) gene, ACOX1 (gene 51); experiment: LTEA_HepaRG_ACOX1: Life Technologies and Expression Analysis (LTEA) Assay for Peroxisomal acyl-coenzyme A oxidase 1 (ACOX1) gene using HepaRG (AID 2283467)
# In short: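 Measured by qRT-PCR against three housekeeping genes: ACOX1 transcript change in human HepaRG cells after 48 h dosing. Concentrations ran up to 100 uM in half-log steps. Curves were fitted bidirectionally relative to 0.5% DMSO.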
# [6] = read-out: Alkaline Phosphatase, Placental (ALPP) gene, ALPP (gene 250); experiment: LTEA_HepaRG_ALPP: Life Technologies and Expression Analysis (LTEA) Assay for Alkaline Phosphatase, Placental (ALPP) gene using HepaRG (AID 2283468)
# In short: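 ALPP transcript level, measured by qRT-PCR and normalized to three housekeeping genes (ACTB, GAPDH, POLR2A), after 48 h dosing of differentiated HepaRG in serum-free induction medium. Top concentration 100 uM with half-log dilutions (8 points, 0.5% DMSO, duplicates); bidirectional fitting relative to DMSO.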
# [7] = read-out: Bcl-2 (BAD) gene, BAD (gene 572); experiment: LTEA_HepaRG_BAD: Life Technologies and Expression Analysis (LTEA) Assay for Bcl-2 (BAD) gene using HepaRG (AID 2283469)
# In short: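 BAD transcript change, measured by qRT-PCR against three housekeeping genes and fitted in both directions relative to 0.5% DMSO, after 48 h chemical treatment of human HepaRG liver cells at concentrations up to 100 uM.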
# [8] = read-out: Bcl-2 (BAX) gene, BAX (gene 581); experiment: LTEA_HepaRG_BAX: Life Technologies and Expression Analysis (LTEA) Assay for Bcl-2 (BAX) gene using HepaRG (AID 2283470)
# In short: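 Differentiated human HepaRG cells, plated 48 h then switched to serum-free induction medium, were exposed 48 h to 8 half-log concentrations up to 100 uM in 0.5% DMSO; BAX mRNA measured by qRT-PCR, normalized to ACTB, GAPDH, POLR2A.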
# [9] = read-out: adenosine kinase (ADK) gene, ADK (gene 132); experiment: LTEA_HepaRG_ADK: Life Technologies and Expression Analysis (LTEA) Assay for adenosine kinase (ADK) gene using HepaRG (AID 2283471)
# In short: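 HepaRG (human liver), 48 h chemical exposure, 8-pt half-log series, top 100 uM, 0.5% DMSO vehicle. Readout: ADK mRNA by qRT-PCR vs housekeeping genes; bidirectional curve fit relative to DMSO baseline.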
# [10] = read-out: Alpha-fetoprotein (AFP) gene, AFP (gene 174); experiment: LTEA_HepaRG_AFP: Life Technologies and Expression Analysis (LTEA) Assay for Alpha-fetoprotein (AFP) gene using HepaRG (AID 2283472)
# In short: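 Human HepaRG cells plated 48 h, then switched to serum-free induction medium and exposed in duplicate for 48 h to 8-point half-log series from 100 uM in 0.5% DMSO. AFP mRNA by qRT-PCR, normalized to ACTB, GAPDH, POLR2A; bidirectional fit versus DMSO.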
# BCL2L11 (gene 10018) = experiment: LTEA_HepaRG_BCL2L11: Life Technologies and Expression Analysis (LTEA) Assay for Bcl-2 (BCL2L11) gene using HepaRG (AID 2283473)
# In short: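 BCL2L11 transcript levels are measured by Fluidigm qRT-PCR, normalized to three housekeeping genes. HepaRG cultures were plated 48 h, then treated 48 h with test chemical (top 100 uM, half-log, 0.5% DMSO vehicle); curves were fitted bidirectionally against DMSO.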
# [11] = read-out: Apolipoprotein A-V (APOA5) gene, APOA5 (gene 116519); experiment: LTEA_HepaRG_APOA5: Life Technologies and Expression Analysis (LTEA) Assay for Apolipoprotein A-V (APOA5) gene using HepaRG (AID 2283474)
# In short: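 APOA5 transcript levels were quantified by qRT-PCR, normalized to three housekeeping genes, after 48 h chemical treatment of HepaRG cells (8 points, 100 uM maximum, half-log steps, 0.5% DMSO). Curves fitted in both directions against vehicle.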
# [12] = read-out: Apoptosis regulator Bcl-2 (Homo sapiens) (UniProt P10415); experiment: LTEA_HepaRG_BCL2: Life Technologies and Expression Analysis (LTEA) Assay for Bcl-2 gene using HepaRG (AID 2283475)
# In short: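 Differentiated HepaRG cells in serum-free induction medium were exposed for 48 h to eight half-log concentrations up to 100 uM in 0.5% DMSO, in duplicate. BCL2 mRNA was quantified by TaqMan qRT-PCR normalised to ACTB, GAPDH and POLR2A, with bidirectional fitting versus DMSO.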
# [13] = read-out: Bcl-2 (BID) gene, BID (gene 637); experiment: LTEA_HepaRG_BID: Life Technologies and Expression Analysis (LTEA) Assay for Bcl-2 (BID) gene using HepaRG (AID 2283476)
# In short: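 Differentiated HepaRG cells in serum-free induction medium were exposed in duplicate for 48 h to eight half-log concentrations up to 100 uM in 0.5% DMSO. BID mRNA was quantified by qRT-PCR, normalized to ACTB, GAPDH and POLR2A.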
# [14] = read-out: Cytochrome P450 (CYP24A1), CYP24A1 (gene 1591); experiment: LTEA_HepaRG_CYP24A1: Life Technologies and Expression Analysis (LTEA) Assay for Cytochrome P450 (CYP24A1) using HepaRG (AID 2283478)
# In short: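 mRNA of CYP24A1 quantified by TaqMan qRT-PCR (ACTB/GAPDH/POLR2A normalization) after 48 h chemical exposure of HepaRG cells, top concentration 100 uM, half-log steps, 0.5% DMSO vehicle, duplicates. Curves fitted bidirectionally against DMSO baseline.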
# [15] = read-out: Cytochrome P450 (CYP1A2), CYP1A2 (gene 1544); experiment: LTEA_HepaRG_CYP1A2: Life Technologies and Expression Analysis (LTEA) Assay for Cytochrome P450 (CYP1A2) using HepaRG (AID 2283479)
# In short: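 CYP1A2 transcript measured by TaqMan qRT-PCR against three housekeeping genes after 48-hour chemical exposure of HepaRG cells. Eight-point half-log series topping at 100 uM in 0.5% DMSO, duplicates; gain or loss fitted relative to vehicle.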
# [16] = read-out: cysteine-aspartic acid protease (CASP8), CASP8 (gene 841); experiment: LTEA_HepaRG_CASP8: Life Technologies and Expression Analysis (LTEA) Assay for cysteine-aspartic acid protease (CASP8) using HepaRG (AID 2283480)
# In short: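 HepaRG, 48 h exposure, duplicate wells; 8 conc, half-log from 100 uM, 0.5% DMSO. Serum-free induction medium. CASP8 mRNA by TaqMan qRT-PCR, norm. ACTB/GAPDH/POLR2A; gain/loss fitted vs DMSO.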
# [17] = read-out: Cytochrome P450 (CYP2B6), CYP2B6 (gene 1555); experiment: LTEA_HepaRG_CYP2B6: Life Technologies and Expression Analysis (LTEA) Assay for Cytochrome P450 (CYP2B6) using HepaRG (AID 2283481)
# In short: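 CYP2B6 transcript level quantified by qRT-PCR against three housekeeping genes, fitted bidirectionally relative to DMSO. HepaRG cultures received chemicals for 48 h, 8-point half-log series from 100 uM in 0.5% DMSO, duplicate wells, serum-free induction medium.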
# [18] = read-out: Cytochrome P450 2C19 (Homo sapiens) (UniProt P33261); experiment: LTEA_HepaRG_CYP2C19: Life Technologies and Expression Analysis (LTEA) Assay for CYP2C19 using HepaRG (AID 2283482)
# In short: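 CYP2C19 transcript levels by qRT-PCR, normalized to three housekeeping genes, in HepaRG cells after 48 h chemical exposure. Eight-point half-log series topping at 100 uM, 0.5% DMSO vehicle. Increases and decreases both fitted against DMSO.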
# CYP2C8 (gene 1558) = experiment: LTEA_HepaRG_CYP2C8: Life Technologies and Expression Analysis (LTEA) Assay for CYP2C8 using HepaRG (AID 2283483)
# In short: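 CYP2C8 mRNA induction or loss, by qRT-PCR normalized to ACTB/GAPDH/POLR2A, is read in HepaRG cells after 48 h treatment. Concentrations run from 100 uM down in half-log dilutions, with 0.5% DMSO as vehicle and baseline.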
# Sequence of Broad substrate specificity ATP-binding cassette transporter ABCG2 (Homo sapiens) (Q9UNQ0 whole entry, looked up): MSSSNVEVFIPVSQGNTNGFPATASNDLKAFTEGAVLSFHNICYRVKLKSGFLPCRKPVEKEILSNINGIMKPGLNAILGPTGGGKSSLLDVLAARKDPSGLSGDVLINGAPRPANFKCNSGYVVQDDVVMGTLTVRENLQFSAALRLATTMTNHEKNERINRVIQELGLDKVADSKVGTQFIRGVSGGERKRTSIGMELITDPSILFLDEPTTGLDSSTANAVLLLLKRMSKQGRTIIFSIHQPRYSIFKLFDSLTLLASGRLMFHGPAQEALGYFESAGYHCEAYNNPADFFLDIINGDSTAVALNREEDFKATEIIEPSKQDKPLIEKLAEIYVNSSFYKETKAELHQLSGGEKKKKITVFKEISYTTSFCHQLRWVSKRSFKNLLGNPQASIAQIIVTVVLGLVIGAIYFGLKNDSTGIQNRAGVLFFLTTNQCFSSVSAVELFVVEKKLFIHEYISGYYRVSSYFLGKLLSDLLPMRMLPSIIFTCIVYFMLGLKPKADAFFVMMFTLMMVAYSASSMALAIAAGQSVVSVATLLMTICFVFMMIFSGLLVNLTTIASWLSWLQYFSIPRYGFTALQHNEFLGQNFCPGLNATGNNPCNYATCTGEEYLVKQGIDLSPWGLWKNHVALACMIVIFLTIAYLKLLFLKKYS
# Sequence of Apoptosis regulator Bcl-2 (Homo sapiens) (P10415 whole entry, looked up): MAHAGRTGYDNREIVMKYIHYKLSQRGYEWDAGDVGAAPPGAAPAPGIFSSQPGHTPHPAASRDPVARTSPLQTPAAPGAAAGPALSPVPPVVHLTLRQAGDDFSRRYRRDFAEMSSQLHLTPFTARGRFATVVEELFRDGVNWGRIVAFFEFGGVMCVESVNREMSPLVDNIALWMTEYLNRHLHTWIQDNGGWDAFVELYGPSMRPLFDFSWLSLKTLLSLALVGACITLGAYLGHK
# Sequence of Cytochrome P450 2C19 (Homo sapiens) (P33261 whole entry, looked up): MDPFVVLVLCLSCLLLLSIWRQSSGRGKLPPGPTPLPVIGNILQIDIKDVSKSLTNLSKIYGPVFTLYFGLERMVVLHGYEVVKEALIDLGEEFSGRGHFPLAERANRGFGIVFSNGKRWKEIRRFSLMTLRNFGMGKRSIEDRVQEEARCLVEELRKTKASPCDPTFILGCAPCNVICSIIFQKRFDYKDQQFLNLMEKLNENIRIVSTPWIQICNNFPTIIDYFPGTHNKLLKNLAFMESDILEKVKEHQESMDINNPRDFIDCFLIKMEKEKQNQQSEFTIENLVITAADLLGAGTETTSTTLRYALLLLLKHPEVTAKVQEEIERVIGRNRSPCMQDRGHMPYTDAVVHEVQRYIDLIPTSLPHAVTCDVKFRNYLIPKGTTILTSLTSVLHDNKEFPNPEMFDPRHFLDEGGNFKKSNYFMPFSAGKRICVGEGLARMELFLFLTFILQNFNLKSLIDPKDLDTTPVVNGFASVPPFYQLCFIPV
compound,measurement,setting,value
O=C1NS(=O)(=O)c2ccccc21,outcome,[1],inactive
same,outcome,[2],inactive
same,outcome,[3],inactive
same,outcome,[4],inactive
same,outcome,[5],inactive
same,outcome,[6],inactive
same,outcome,[7],inactive
same,outcome,[8],inactive
same,outcome,[9],inactive
same,outcome,[10],inactive
same,outcome,BCL2L11 (gene 10018),inactive
same,outcome,[11],inactive
same,outcome,[12],inactive
same,outcome,[13],inactive
same,outcome,[14],inactive
same,outcome,[15],inactive
same,outcome,[16],inactive
same,outcome,[17],inactive
same,outcome,[18],inactive
same,outcome,CYP2C8 (gene 1558),inactive
CN(C)CCOC(c1ccccc1)c1ccccc1,outcome,[1],inactive
same,outcome,[2],inactive
same,outcome,[3],inactive
same,outcome,[4],inactive
same,outcome,[5],inactive
same,outcome,[6],inactive
same,outcome,[7],inactive
same,outcome,[8],inactive
same,outcome,[9],inactive
same,AC50,[10],73.9 µM (active)
same,outcome,BCL2L11 (gene 10018),inactive
same,outcome,[11],inactive
same,outcome,[12],inactive
same,outcome,[13],inactive
same,outcome,[16],inactive
